Unmarked numbers belong to inactive results. Inconclusive results are not listed. Where a call stands in place of a potency, no number is given. Calls of active or inactive are those of the source. Unless noted, calls follow the shape of the full dose curve.
Key:
[1] = Nuclear factor erythroid 2-related factor 2/antioxidant responsive element (Nrf2/ARE) small molecule agonists: qHTS cell viability counter screen in human keratinocytes (AID 1919968; active = well fitted curve in the direction sought with a large enough effect in the repeat runs; an effect the other way counts as inactive or inconclusive; also: nearly all actives have a fitted effect of over 55% in size; also: potency is read from the fitted curve at half-maximal effect)
Summary of the method: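 Seed 1,500 KeratinoSens cells per well, then incubate 5 h at 37 C/5% CO2. Add compounds in DMSO and incubate 23 h. Add CellTiter-Fluor, wait 1 h and read fluorescence.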

[2] = target: Gonadotropin-releasing hormone receptor (Homo sapiens) (UniProt P30968); assay: Human gonadotropin-releasing hormone receptor (GnRHR) small molecule agonists, calcium flux assay in GnRHR-HEK293 cells (AID 1920063); also: nearly all actives have a fitted effect of over 35% in size
Gonadotropin-releasing hormone receptor (Homo sapiens), sequence (P30968 whole entry, looked up): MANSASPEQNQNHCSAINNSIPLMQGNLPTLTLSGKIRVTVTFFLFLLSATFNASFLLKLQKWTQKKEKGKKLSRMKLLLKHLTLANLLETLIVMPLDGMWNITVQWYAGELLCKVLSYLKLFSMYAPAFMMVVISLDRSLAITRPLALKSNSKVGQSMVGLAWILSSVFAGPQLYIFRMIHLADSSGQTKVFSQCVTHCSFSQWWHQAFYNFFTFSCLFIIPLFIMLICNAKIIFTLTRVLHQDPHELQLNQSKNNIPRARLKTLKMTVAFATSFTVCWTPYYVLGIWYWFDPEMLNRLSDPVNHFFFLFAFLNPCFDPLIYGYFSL
Summary of the method: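 Cells: HEK293 stably expressing human GnRHR. Steps: overnight (18 h) culture, 1 h calcium dye loading at 37 C, compound addition, kinetic fluorescence read at 480/540 nm. Each compound tested at 15 concentrations in triplicate.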

[3] = target: KiSS-1 receptor (Homo sapiens) (UniProt Q969F8); assay: Human kisspeptin (KISS1R) small molecule agonists, calcium flux assay in KISS1R-HEK293 cells (AID 1920064; active = well fitted curve in the direction sought with a large enough effect in the repeat runs; an effect the other way counts as inactive or inconclusive)
KiSS-1 receptor (Homo sapiens), sequence (Q969F8 whole entry, looked up): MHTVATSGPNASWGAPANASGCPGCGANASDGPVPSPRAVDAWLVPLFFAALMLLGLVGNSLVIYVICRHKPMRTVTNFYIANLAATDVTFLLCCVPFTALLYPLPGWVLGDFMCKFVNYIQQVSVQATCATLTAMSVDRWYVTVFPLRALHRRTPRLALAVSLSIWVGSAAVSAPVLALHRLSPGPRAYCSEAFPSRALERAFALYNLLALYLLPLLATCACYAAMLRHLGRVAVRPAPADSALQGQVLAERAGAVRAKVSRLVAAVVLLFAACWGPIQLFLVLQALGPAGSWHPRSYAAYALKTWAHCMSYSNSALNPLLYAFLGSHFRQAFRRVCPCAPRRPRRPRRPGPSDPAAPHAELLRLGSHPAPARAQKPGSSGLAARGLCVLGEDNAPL
Summary of the method: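 Cells plated and incubated 18 h; dye added, 1 h at 37 C; compounds in DMSO pinned in; signal read at 480/540 nm every second for 3 min. Each compound tested at 15 concentrations in triplicate.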

[4] = G protein-coupled receptor (GPCR) small molecule agonists, calcium flux assay: HEK293 wild type cell line counter screen (AID 1920065)
Summary of the method: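 Counter-screen of the Tox21 10K library for non-specific calcium release: dye-loaded cells received compounds in DMSO and were monitored by kinetic fluorescence (480/540 nm, 3 min). Fifteen concentrations, run in triplicate.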

[5] = p53 small molecule agonists, cell-based qHTS assay with human liver microsomes (AID 1963577);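 also: p53 response element beta-lactamase reporter cells with liver microsomes plus NADPH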
Summary of the method: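 HLM-supplemented p53RE-bla reporter assay: 16 h compound exposure at 37 C, microsomes and NADPH each 0.5 mg/mL final, read by fluorescence intensity.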

[6] = p53 small molecule agonists, cell-based qHTS assay with rat liver microsomes (AID 1963578)
Summary of the method: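 Quantitative HTS of the Tox21 10K library: p53RE-bla cells, rat liver microsomes plus NADPH at 0.5 mg/mL final each, 16 h at 37 C, beta-lactamase fluorescence detection.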

[7] = p53 small molecule agonists, cell-based qHTS assay with human liver microsomes: qHTS cell viability counter screen (AID 1963579); also: nearly all actives have a fitted effect of over 45% in size; also: potency is read from the fitted curve at half-maximal effect
Summary of the method: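 Viability of p53RE-bla cells is measured as CellTiter-Glo luminescence following a 16 h, 37 C incubation with compound, liver microsomes from human donors and NADPH.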

[8] = p53 small molecule agonists, cell-based qHTS assay: qHTS cell viability counter screen (AID 1963581); also: nearly all actives have a fitted effect of over 45% in size
Summary of the method: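 Cells: HCT-116 with p53 response element-driven beta-lactamase. Treatment: 16 h, 37 C, compounds in DMSO. Read: CellTiter-Glo luminescence after 30 min RT.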

[9] = p53 small molecule agonists, cell-based qHTS assay (AID 1963582; active = well fitted activation curve with a large enough effect in the signal ratio in the repeat runs, not every such curve was filed as active; the % refers to the signal ratio)
Summary of the method: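 Quantitative HTS in p53RE-bla cells: after a 5 h settling period, compounds delivered in DMSO were left on cells for 16 h at 37 C, and reporter induction was measured as fluorescence following 2 h substrate loading.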

[10] = target: 5-hydroxytryptamine receptor 2A (Homo sapiens) (UniProt P28223); assay: 5-hydroxytryptamine receptor 2A (HTR2A) small molecule antagonists, cell-based qHTS assay (AID 1963586); also: nearly all actives have a fitted effect of over 45% in size
5-hydroxytryptamine receptor 2A (Homo sapiens), sequence (P28223 whole entry, looked up): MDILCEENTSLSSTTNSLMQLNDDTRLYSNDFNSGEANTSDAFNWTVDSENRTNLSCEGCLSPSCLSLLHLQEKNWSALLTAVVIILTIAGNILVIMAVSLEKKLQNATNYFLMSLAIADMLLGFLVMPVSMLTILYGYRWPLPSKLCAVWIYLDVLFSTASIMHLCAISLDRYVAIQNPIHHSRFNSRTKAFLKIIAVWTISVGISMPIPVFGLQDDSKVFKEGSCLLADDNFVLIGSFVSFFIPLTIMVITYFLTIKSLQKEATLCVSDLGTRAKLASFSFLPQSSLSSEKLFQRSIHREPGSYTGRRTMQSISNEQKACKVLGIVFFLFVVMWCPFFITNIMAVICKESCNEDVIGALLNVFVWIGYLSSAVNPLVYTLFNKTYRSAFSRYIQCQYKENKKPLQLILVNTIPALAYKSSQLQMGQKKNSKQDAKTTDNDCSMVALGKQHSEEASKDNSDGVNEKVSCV
Summary of the method: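 Antagonist-mode intracellular calcium assay: DOI (4 nM) added after 5 min compound pre-incubation at room temperature to dye-loaded HTR2A-CHO cells. Fluorescence followed for 3 min, sampled every second.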

[11] = target: 5-hydroxytryptamine receptor 2A (Homo sapiens) (UniProt P28223); assay: 5-hydroxytryptamine receptor 2A (HTR2A) small molecule agonists, cell-based qHTS assay (AID 1963587); also: nearly all actives have a fitted effect of over 30% in size
Summary of the method: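 CHO cells stably expressing human HTR2A, plated 18 h, loaded with calcium dye 1 h at 37 C. Agonist mode: compounds added and intracellular calcium fluorescence recorded kinetically for 2 min at 1 sec intervals.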

[12] = target: Muscarinic acetylcholine receptor M1 (Homo sapiens) (UniProt P11229); assay: Cholinergic receptor muscarinic 1 (CHRM1) small molecule antagonists, cell-based qHTS assay (AID 1963588); also: nearly all actives have a fitted effect of over 40% in size; also: potency is read from the fitted curve at half-maximal effect
Muscarinic acetylcholine receptor M1 (Homo sapiens), sequence (P11229 whole entry, looked up): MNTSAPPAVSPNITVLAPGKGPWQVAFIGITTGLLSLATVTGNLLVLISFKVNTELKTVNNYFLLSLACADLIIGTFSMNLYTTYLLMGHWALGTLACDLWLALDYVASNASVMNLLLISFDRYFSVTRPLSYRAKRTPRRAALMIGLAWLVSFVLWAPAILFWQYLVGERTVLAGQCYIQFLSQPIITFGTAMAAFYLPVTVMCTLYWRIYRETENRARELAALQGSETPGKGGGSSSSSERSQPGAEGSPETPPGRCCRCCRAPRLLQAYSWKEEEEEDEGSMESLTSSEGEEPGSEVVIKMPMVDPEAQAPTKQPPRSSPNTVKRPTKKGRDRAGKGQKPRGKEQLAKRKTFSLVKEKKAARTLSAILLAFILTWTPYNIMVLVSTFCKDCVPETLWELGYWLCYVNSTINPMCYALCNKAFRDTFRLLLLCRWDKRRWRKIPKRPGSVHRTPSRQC
Summary of the method: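 CHRM1-CHO calcium-flux assay, antagonist mode. Cells were seeded 18 h, dye-loaded 1 h at 37 C and given compound for 5 min at RT, then acetylcholine was added at 50nM. FDSS fluorescence was read 3 min; 15 concentrations, three runs.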

[13] = target: Muscarinic acetylcholine receptor M1 (Homo sapiens) (UniProt P11229); assay: Cholinergic receptor muscarinic 1 (CHRM1) small molecule agonists, cell-based qHTS assay (AID 1963589); also: nearly all actives have a fitted effect of over 35% in size
Summary of the method: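 Agonist-mode qHTS in CHO cells stably carrying human muscarinic M1. Intracellular calcium is tracked by fluorescence every second after compound transfer; each compound runs at 15 concentrations in three independent runs.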

[14] = cAMP Responsive Elements (CRE) small molecule agonists, cell-based qHTS assay (AID 1963590)
Summary of the method: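 Agonist mode qHTS in CRE-bla HEK 293T cells: compounds dosed from DMSO for 3 h at 37 C/5% CO2, followed by LiveBLAzer B/G FRET substrate for 2 h at room temperature.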

[15] = cAMP Responsive Elements (CRE) small molecule antagonists, cell-based qHTS assay (AID 1963591; active = well fitted inhibition curve with a large enough effect in the signal ratio in the repeat runs, not every such curve was filed as active; the % refers to the signal ratio)
Summary of the method: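 Antagonist mode: test compounds are co-incubated with the adenylyl cyclase activator NKH477 (0.25 uM final) on CRE-bla HEK293T cells for 3 h at 37 °C, followed by LiveBLAzer substrate loading.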

[16] = target: Beta-2 adrenergic receptor (Homo sapiens) (UniProt P07550); assay: Adrenergic beta2 receptor (ADRB2) small molecule antagonists, cell-based qHTS assay (AID 1963592); also: series mostly up to about 92 µM; nearly all actives have a fitted effect of over 50% in size
Beta-2 adrenergic receptor (Homo sapiens), sequence (P07550 whole entry, looked up): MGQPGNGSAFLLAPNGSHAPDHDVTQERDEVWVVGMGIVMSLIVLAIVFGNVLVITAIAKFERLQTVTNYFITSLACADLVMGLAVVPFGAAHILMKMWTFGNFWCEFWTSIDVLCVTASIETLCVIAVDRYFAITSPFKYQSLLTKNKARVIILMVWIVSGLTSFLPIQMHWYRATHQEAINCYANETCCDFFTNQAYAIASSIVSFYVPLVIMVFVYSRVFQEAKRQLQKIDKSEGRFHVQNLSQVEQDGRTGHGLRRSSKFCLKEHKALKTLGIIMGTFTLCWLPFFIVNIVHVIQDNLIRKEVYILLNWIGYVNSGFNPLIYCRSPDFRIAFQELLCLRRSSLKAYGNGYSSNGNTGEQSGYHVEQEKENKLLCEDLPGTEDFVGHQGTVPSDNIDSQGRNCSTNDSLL
Summary of the method: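 Cells (CHO, stable ADRB2 overexpression) incubated 18-20hr at 37C; compounds added from DMSO; agonist mix (1nM isoproterenol, 100uM IBMX, 25uM Ro-20-1724) added; 0.5hr RT; d2-cAMP and anti-cAMP-cryptate added; 1hr RT; 665/615 nm read.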

[17] = target: Beta-2 adrenergic receptor (Homo sapiens) (UniProt P07550); assay: Adrenergic beta2 receptor (ADRB2) small molecule agonists, cell-based qHTS assay (AID 1963593);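 also: CHO cells stably overexpressing human ADRB2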
Summary of the method: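 CHO cells stably over-expressing ADRB2 were plated overnight at 37C, then dosed with compounds plus a stimulation mix containing 100uM IBMX and 25uM Ro-20-1724 for 0.5hr at room temperature. cAMP was measured by HTRF competition, 1hr.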

[18] = target: D(2) dopamine receptor (Homo sapiens) (UniProt P14416); assay: Dopamine D2 receptor (DRD2) small molecule agonists, cell-based qHTS assay (AID 1963594); also: nearly all actives have a fitted effect of over 35% in size
D(2) dopamine receptor (Homo sapiens), sequence (P14416 whole entry, looked up): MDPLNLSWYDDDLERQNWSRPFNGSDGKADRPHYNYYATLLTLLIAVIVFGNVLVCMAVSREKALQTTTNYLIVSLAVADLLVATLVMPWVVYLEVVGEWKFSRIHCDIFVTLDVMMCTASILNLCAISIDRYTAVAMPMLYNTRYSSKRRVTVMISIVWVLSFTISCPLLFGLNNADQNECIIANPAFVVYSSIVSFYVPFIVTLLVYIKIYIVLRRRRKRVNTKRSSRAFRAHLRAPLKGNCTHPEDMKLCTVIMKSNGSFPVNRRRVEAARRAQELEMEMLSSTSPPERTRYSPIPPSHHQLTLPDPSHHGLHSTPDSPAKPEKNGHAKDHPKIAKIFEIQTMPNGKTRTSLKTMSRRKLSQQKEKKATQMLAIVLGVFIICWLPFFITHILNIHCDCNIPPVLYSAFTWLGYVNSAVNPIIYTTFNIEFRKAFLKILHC
Summary of the method: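 HEK293 cells stably expressing human DRD2, pre-treated with PDE inhibitor Ro20-1724 (0.1 mM final) and compound 10 min at room temperature, then stimulated with NKH477 (200nM […]) for 30 min. cAMP read by HTRF (665/620 nm).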

[19] = target: D(2) dopamine receptor (Homo sapiens) (UniProt P14416); assay: Dopamine D2 receptor (DRD2) small molecule antagonists, cell-based qHTS assay (AID 1963595; active = well fitted inhibition curve with a large enough effect in the signal ratio in the repeat runs, with a control signal flat; the % refers to the signal ratio)
Summary of the method: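 DRD2-HEK293; 0.1 mM Ro20-1724; cpd 10 min RT; NKH477 200 nM + quinpirole 12 nM, 30 min RT; HTRF cAMP (cAMP-d2/anti-cAMP cryptate), 665/620 nm ratio after 1 h.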

[20] = p53 small molecule agonists, cell-based qHTS assay with rat liver microsomes: qHTS cell viability counter screen (AID 1963580); also: nearly all actives have a fitted effect of over 45% in size; also: potency is read from the fitted curve at half-maximal effect
Summary of the method: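 p53RE-bla HCT-116 cells were exposed 16 h at 37 C to compounds with rat liver microsomes (0.5 mg/mL) and NADPH (0.5 mg/mL). Viability was measured in the same wells as ATP content by CellTiter-Glo luminescence.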

Row | SMILES | Potency [1] | Potency [2] | outcome [3] | outcome [4] | Potency [5] | Potency [6] | Potency [7] | Potency [8] | Potency [9] | Potency [10] | Potency [11] | Potency [12] | Potency [13] | Potency [14] | Potency [15] | Potency [16] | Potency [17] | Potency [18] | Potency [19] | Potency [20]
1 | C=CC(=O)OCCCCCCCCCC | inactive | inactive | inactive | inactive | inactive | inactive | inactive | inactive | inactive | inactive | inactive | inactive | inactive | inactive | inactive | inactive | inactive | inactive | inactive | –
2 | CN(C[C@@H](CC[N+]12CCC(C3CCCCC3)(CC1)CC2)c1ccc(Cl)c(Cl)c1)C(=O)c1cc(C(F)(F)F)cc(C(F)(F)F)c1 | 61.1 µM (active) | inactive | inactive | inactive | inactive | inactive | 36.3 µM (active) | – | – | inactive | inactive | 0.0942 µM (active) | inactive | – | – | – | – | – | – | 40.8 µM (active)
3 | CC(CC(C#N)(c1ccccc1)C(C)C)N(C)C (centres undefined) | inactive | inactive | inactive | inactive | inactive | inactive | inactive | – | inactive | inactive | inactive | – | inactive | inactive | inactive | inactive | inactive | inactive | inactive | inactive
4 | CC(C(=O)O)c1ccc(-c2ccccc2)c(F)c1 (centres undefined) | inactive | inactive | inactive | inactive | inactive | inactive | inactive | inactive | – | – | – | – | – | – | – | inactive | – | inactive | inactive | inactive
5 | CN1CCN(c2c(F)cc3c(=O)c(C(=O)O)cn4c3c2SCC4)CC1 | inactive | inactive | inactive | inactive | inactive | inactive | inactive | – | – | inactive | inactive | – | inactive | – | – | inactive | inactive | – | inactive | inactive
6 | CCc1nccnc1C | inactive | – | inactive | inactive | inactive | – | – | inactive | inactive | inactive | – | inactive | inactive | inactive | inactive | – | – | inactive | inactive | inactive
7 | Cc1ccccc1N1CCN(CCc2nnc3n2CCCC3)CC1 | inactive | inactive | inactive | inactive | – | inactive | inactive | inactive | inactive | – | – | – | – | inactive | inactive | inactive | inactive | inactive | inactive | inactive
8 | C=C1CC[C@H](O)C/C1=C\C=C1/CCC[C@]2(C)[C@@H]([C@H](C)CCCC(C)C)CC[C@@H]12 | inactive | inactive | inactive | inactive | inactive | – | inactive | inactive | – | – | – | – | – | – | inactive | inactive | inactive | inactive | inactive | –
9 | CC1=CP(=O)(c2ccccc2)CC1 (centres undefined) | inactive | inactive | – | inactive | inactive | – | inactive | inactive | inactive | inactive | inactive | inactive | inactive | inactive | inactive | – | inactive | inactive | inactive | –
10 | OCC(F)(F)F | inactive | inactive | inactive | inactive | – | inactive | 38.3 µM (active) | inactive | inactive | – | inactive | inactive | – | inactive | inactive | inactive | – | inactive | inactive | inactive
11 | CCCCCOc1ccc(C2SC(=O)NC2=O)cc1OCC (centres undefined) | inactive | – | inactive | inactive | inactive | inactive | inactive | inactive | – | inactive | inactive | inactive | inactive | – | – | inactive | inactive | – | inactive | inactive
12 | CC1OCCC1=O (centres undefined) | inactive | – | inactive | inactive | inactive | inactive | inactive | – | inactive | inactive | inactive | inactive | inactive | inactive | inactive | inactive | – | inactive | inactive | inactive
13 | O=C(/C=C/c1ccc(O)c(O)c1)O[C@@H]1C[C@](O)(C(=O)O)C[C@@H](O)[C@H]1O | inactive | inactive | – | inactive | inactive | inactive | inactive | inactive | inactive | inactive | inactive | inactive | inactive | inactive | inactive | – | – | inactive | – | inactive
14 | CCc1ccc(C(=O)C(C)CN2CCCCC2)cc1 (centres undefined) | inactive | inactive | inactive | inactive | inactive | inactive | – | inactive | inactive | – | – | – | – | inactive | – | inactive | inactive | inactive | – | –
15 | CCn1c2ccccc2c2cc([N+](=O)[O-])ccc21 | inactive | inactive | inactive | inactive | inactive | – | inactive | – | inactive | – | inactive | inactive | inactive | – | inactive | inactive | – | inactive | inactive | inactive
16 | CC(=O)OC1CCCCC1 | inactive | – | inactive | inactive | inactive | inactive | inactive | inactive | inactive | – | inactive | inactive | inactive | inactive | – | inactive | – | inactive | inactive | inactive

Source: PubChem BioAssay (Tox21)
